Experimental findings from PMC8384837, “Expanding the binding specificity for RNA recognition by a PUF domain” are described below.

Test in all cases: yeast three-hybrid, YBZ-1, SC-Leu-His + 0.5 mM 3-AT, 4 days
Common to all, as to details: tags: N-Gal4 AD-HA kept; label: inside an RPR1-promoter hybrid RNA with tandem MS2 sites; ssRNA

One test concerns the target PUM1 PUF domain R1-GLR (Homo sapiens, UniProt Q14671 828-1176, S863G;R864L;Q867R). The essentials:
(§1)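 Matching RNA elements and Pumilio-1 PUF domain libraries, randomized at the three base-contacting residues of every repeat, were co-expressed from a centromeric plasmid in strain YBZ-1 (LexA–MS2 coat fusion, HIS3 reporter). The repeat regions were PCR-amplified and Illumina-sequenced from cells grown four days on SC-Leu (input) or SC-Leu-His + 0.5 mM 3-AT (selection). The interaction score is the log change in variant frequency from input to selection. It is computed in log2, with a pseudocount of 1 for absent variants.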

The next test addresses PUM1 PUF domain R4-WGC (Homo sapiens, UniProt Q14671 828-1176, N971W;H972G;Q975C). In a few lines: as §1
A further test deals with PUM1 PUF domain R5-CHG (Homo sapiens, UniProt Q14671 828-1176, R1008H;Q1011G). The essentials:
as §1

Another test has as its target PUM1 PUF domain R4-VSI (Homo sapiens, UniProt Q14671 828-1176, N971V;H972S;Q975I). The essentials: as §1
A further test concerns the target PUM1 PUF domain R5-RQS (Homo sapiens, UniProt Q14671 828-1176, C1007R;R1008Q;Q1011S). In a few lines:
as §1

The next test addresses PUM1 PUF domain R5-RRL (Homo sapiens, UniProt Q14671 828-1176, C1007R;Q1011L). The essentials:
as §1

The next test deals with PUM1 PUF domain R8-RFV (Homo sapiens, UniProt Q14671 828-1176, N1122R;Y1123F;Q1126V). The essentials:
as §1

Another test concerns the target PUM1 PUF domain R3-IWA (Homo sapiens, UniProt Q14671 828-1176, C935I;R936W;Q939A). In a few lines: as §1
The next test has as its target PUM1 PUF domain R7-RVL (Homo sapiens, UniProt Q14671 828-1176, S1079R;N1080V;E1083L). In a few lines: as §1

Sequence of PUM1 PUF domain R5-RRL (Q14671 828-1176 C1007R/Q1011L): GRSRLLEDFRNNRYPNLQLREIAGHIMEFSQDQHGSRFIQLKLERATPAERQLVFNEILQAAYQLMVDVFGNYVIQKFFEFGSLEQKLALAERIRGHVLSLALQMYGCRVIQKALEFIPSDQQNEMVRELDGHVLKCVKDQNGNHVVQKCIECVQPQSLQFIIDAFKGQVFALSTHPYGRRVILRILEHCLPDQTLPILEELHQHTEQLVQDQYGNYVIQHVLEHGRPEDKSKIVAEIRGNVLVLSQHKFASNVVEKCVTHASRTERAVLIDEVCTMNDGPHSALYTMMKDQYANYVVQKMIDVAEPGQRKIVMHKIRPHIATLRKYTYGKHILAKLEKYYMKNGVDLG
Sequence of PUM1 PUF domain R5-RQS (Q14671 828-1176 C1007R/R1008Q/Q1011S): as the sequence (Q14671 828-1176 C1007R/Q1011L) above, with R181Q, L184S counted along it
Sequence of PUM1 PUF domain R5-CHG (Q14671 828-1176 R1008H/Q1011G): as the sequence (Q14671 828-1176 C1007R/Q1011L) above, with R180C, R181H, L184G counted along it
Sequence of PUM1 PUF domain R8-RFV (Q14671 828-1176 N1122R/Y1123F/Q1126V): as the sequence (Q14671 828-1176 C1007R/Q1011L) above, with R180C, L184Q, N295R, Y296F, Q299V counted along it
Sequence of PUM1 PUF domain R4-WGC (Q14671 828-1176 N971W/H972G/Q975C): as the sequence (Q14671 828-1176 C1007R/Q1011L) above, with N144W, H145G, Q148C, R180C, L184Q counted along it
Sequence of PUM1 PUF domain R3-IWA (Q14671 828-1176 C935I/R936W/Q939A): as the sequence (Q14671 828-1176 C1007R/Q1011L) above, with C108I, R109W, Q112A, R180C, L184Q counted along it
Sequence of PUM1 PUF domain R7-RVL (Q14671 828-1176 S1079R/N1080V/E1083L): as the sequence (Q14671 828-1176 C1007R/Q1011L) above, with R180C, L184Q, S252R, N253V, E256L counted along it
Sequence of PUM1 PUF domain R1-GLR (Q14671 828-1176 S863G/R864L/Q867R): as the sequence (Q14671 828-1176 C1007R/Q1011L) above, with S36G, R37L, Q40R, R180C, L184Q counted along it
Sequence of PUM1 PUF domain R4-VSI (Q14671 828-1176 N971V/H972S/Q975I): as the sequence (Q14671 828-1176 C1007R/Q1011L) above, with N144V, H145S, Q148I, R180C, L184Q counted along it

For the sequence “GGCUAGAACUAGUGGAUCCCCCGGCGCCCGGCGGCUCGAGCCCGGGUAAGUGUAAAUCGUCUGCAUGCCGCCGGGCGCCAUGCCUGCAGGUCGACUCUAGAAAACAUG”, in the test with PUM1 PUF domain R1-GLR, the binding signal was 3.78 log2 enrichment (interaction score).

Turning to “GGCUAGAACUAGUGGAUCCCCCGGCGCCCGGCGGCUCGAGCCCGGGUAAGUGUACAUAGUCUGCAUGCCGCCGGGCGCCAUGCCUGCAGGUCGACUCUAGAAAACAUG”, the binding signal in the test with PUM1 PUF domain R4-WGC is 1.65 log2 enrichment (interaction score).

As for “GGCUAGAACUAGUGGAUCCCCCGGCGCCCGGCGGCUCGAGCCCGGGUAAGUGUAAAUAGUCUGCAUGCCGCCGGGCGCCAUGCCUGCAGGUCGACUCUAGAAAACAUG”, the binding signal is 3.32 log2 enrichment (interaction score) in the test with PUM1 PUF domain R5-CHG; 2.13 log2 enrichment (interaction score) in the test with PUM1 PUF domain R4-VSI; 1.32 log2 enrichment (interaction score) in the test with PUM1 PUF domain R5-RQS; 2.66 log2 enrichment (interaction score) with PUM1 PUF domain R4-WGC; 1.79 log2 enrichment (interaction score) with PUM1 PUF domain R5-RRL; 6.16 log2 enrichment (interaction score) with PUM1 PUF domain R8-RFV. In the test with PUM1 PUF domain R3-IWA, the binding signal was 5.07 log2 enrichment (interaction score).

For “GGCUAGAACUAGUGGAUCCCCCGGCGCCCGGCGGCUCGAGCCCGGGUAAGUUUAAAUAGUCUGCAUGCCGCCGGGCGCCAUGCCUGCAGGUCGACUCUAGAAAACAUG”, in the test with PUM1 PUF domain R7-RVL, the binding signal is 3.33 log2 enrichment (interaction score).

On to “GGCUAGAACUAGUGGAUCCCCCGGCGCCCGGCGGCUCGAGCCCGGGUAAGUGUUAAUAGUCUGCAUGCCGCCGGGCGCCAUGCCUGCAGGUCGACUCUAGAAAACAUG”, for which the binding signal was 3.47 log2 enrichment (interaction score) with PUM1 PUF domain R5-CHG, 5.24 log2 enrichment (interaction score) in the test with PUM1 PUF domain R5-RQS and 4.45 log2 enrichment (interaction score) with PUM1 PUF domain R5-RRL.

For the sequence “GGCUAGAACUAGUGGAUCCCCCGGCGCCCGGCGGCUCGAGCCCGGGUAAGCGUAAAUAGUCUGCAUGCCGCCGGGCGCCAUGCCUGCAGGUCGACUCUAGAAAACAUG”, in the test with PUM1 PUF domain R8-RFV, the binding signal was 6.22 log2 enrichment (interaction score).

“GGCUAGAACUAGUGGAUCCCCCGGCGCCCGGCGGCUCGAGCCCGGGUAAGUGUAAGUAGUCUGCAUGCCGCCGGGCGCCAUGCCUGCAGGUCGACUCUAGAAAACAUG”: the binding signal with PUM1 PUF domain R3-IWA was 5.56 log2 enrichment (interaction score).

“GGCUAGAACUAGUGGAUCCCCCGGCGCCCGGCGGCUCGAGCCCGGGUAAGUGUCAAUAGUCUGCAUGCCGCCGGGCGCCAUGCCUGCAGGUCGACUCUAGAAAACAUG”: the binding signal in the test with PUM1 PUF domain R5-CHG is 1.6 log2 enrichment (interaction score); with PUM1 PUF domain R5-RQS, 4.99 log2 enrichment (interaction score); in the test with PUM1 PUF domain R5-RRL it was 3.98 log2 enrichment (interaction score).
